PubChem BioAssay (NCI)
Values joined by “and” are separate entries in the source; they are usually repeats but may differ in a detail not shown here. Equal entries are not always repeated. About 83,000 compounds went through this panel and 20% of them were active in at least one assay; those are over-represented in the sample as a whole.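 Single-concentration screen, 48 h exposure, 96-well plates. Endpoint: percent growth. Below 10 = active.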 Values without a mark were called inactive. Active and inactive are the calls of the source.

Each compound was assayed on MDA-MB-468 breast (assay: NCI-60 one-dose screen, 48 h (100 = growth as untreated, 0 = no growth, -100 = all killed)). Conditions: 10 µM unless noted.

Compound	growth
CCCCCCCCCCCCCCCCCCOc1ccccc1CC(=O)NCC[N+]1(C)CCOCC1	13.7%
CC(C)C[C@H](NC(=O)Cn1ccc(NCc2ccccc2)cc1=O)B(O)O	-41.2% (active)
COc1ccc(-c2nc(SCC(C)C)nc(N/N=C(/C)c3ccc(OC)c(OC)c3)c2C#N)cc1	91.5%
O=C(Nc1ccc(-n2cc(-c3ccncc3)c(-c3ccc(O)c(Cl)c3)n2)cc1)c1ccc(Cl)c(C(F)(F)F)c1	27.5%
COc1ccc(-c2cc(=O)oc3c4c(ccc23)OCN(Cc2ccc(F)cc2)C4)cc1	16.1%
CC/C(=C(\c1ccc(O)cc1)c1ccc(OCCN(C)CCN(C)C(=O)CCCCC(=O)c2c(C)[nH]c(/C=C3\N=C(c4ccc[nH]4)C=C3OC)c2C)cc1)c1ccccc1	80%
CCOC(=O)C/C(=C\c1ccccc1)C(C)=O	108%
CCN(CC)CC(O)c1cc(-c2ccc(Cl)cc2)nc2cc(Cl)ccc12 (stereo not given)	-76.9% (active)
C=CC(=O)Nc1cccc(C)c1Nc1cc(-c2cccnc2Cc2c(C)c(OC)cc(OC)c2C)ncn1	19.5%
CNC1(C#N)CCN(Cc2ccccc2)CC1	85.6%
N#Cc1c(N)nnn1Cc1cc(=O)oc2c1ccc1ccccc12	106%
Cc1ccc(C2CC(c3ccc(Nc4nc(NCCO)nc(NCCO)n4)cc3)=NN2c2ccc(Cl)cc2)cc1 (stereo not given)	73.2%
NC1=Nc2cc(OCCCN3Cc4ccccc4C3)c(OCC3CC3)cc2C12CCCC2	31.9%
Oc1c(C(c2ccc(F)cc2)N2CCCCC2)ccc2cncnc12 (stereo not given)	-2.7% (active)
CCN1C(=O)N(CC)C2C1NN=c1s/c(=C3\C(=O)N(CC(C)(C)C)c4ccccc43)c(=O)n12 (stereo not given)	18%
CCOC(=O)[C@@H](C)C[C@H](Cc1ccccc1)NC(=O)c1csc([C@@H](C[C@H](C(C)C)N(C)C(=O)[C@@H](NC(=O)[C@H]2C[C@H](O[Si](C)(C)C(C)(C)C)CCN2C)C(C)C)OC(C)=O)n1	3.46% [9.25 µM] (active)
O=C(CNc1ccc2c(c1)C(=O)c1ccccc1C2=O)Nc1ccc2c(c1)C(=O)c1ccccc1C2=O	-87.4% (active)
O=[N+]([O-])c1cc(S(=O)(=O)Nc2ccccc2)ccc1Cl	-33.4% (active)
O=S(=O)(Nc1ccc(I)cc1F)c1ccc(-c2cnc(C3CC3)o2)cc1	-9.07% (active)
COC(=O)/C=C/C(=O)NC(N)=O	90.8%

Compound	growth
N#C/C(=C\c1ccc(C(F)(F)F)cc1)c1cc2ccccc2[nH]1	96.9%
COc1cc2c(=O)n(CCCN(C)C)c3c4cc[nH]c4ncc3c2cc1OC	81.5%
O=C(Nc1ncc(Cc2ccccc2)s1)c1ccc2c(c1)OCCCO2	7.91% (active)
CCN1C(=O)N(CC)C2C1NN=c1s/c(=C3\C(=O)N(C(C)C)c4ccccc43)c(=O)n12 (stereo not given)	16.5%
COc1cnc2c(c1)C(=O)c1c-2n(CCCN2CCC(O)CC2)c(=O)c2cc(Cl)ccc12	38.5%
C(#CCN1CCOCC1)CCCN1CCOCC1	93.6% and 110%
COc1cc2ncnc(Oc3ccc(NC(=O)Nc4ccc(C5(C#N)CCCC5)cc4)c4ccccc34)c2cc1OC	38.2%
O=C(/C=C/C12c3ccccc3C(c3ccccc31)C1C(=O)NC(=O)C12)c1ccc(I)cc1 (stereo not given)	51.2%
Cn1cc(-c2csc(-c3cccc(F)c3)n2)c2cccnc21	-49.6% [100 µM] (active)
Cc1cc2nc3c4cc(Cl)ccc4n(CCN(C)C)c3nc2cc1C	-42.1% (active)
CC1(C)COC(=S)N1	99.5%
COc1cc(-c2nn(-c3ccc(NC(=O)Nc4ccc(Cl)c(Cl)c4)cc3)cc2-c2ccncc2)ccc1Cl	30.4%
COC(=O)[C@@H]1CC[C@]2(C)[C@H](CC[C@@H]3O[C@@]32C)[C@@]1(C)CC(=O)c1ccoc1	95.7%
COc1ccc2c(c1)O/C(=C\c1ccc([N+](=O)[O-])s1)C2=O	-1.9% (active)
O=C1c2c(c3c4ccccc4[nH]c3c3ccc4ccccc4c23)C(=O)N1CCN1CCNCC1	76.5%
COc1ccc(CCN2C(=O)/C(=C/c3ccc(C4Oc5ccccc5C5CC(c6cccc(OC)c6)=NN54)cc3)SC2=S)cc1 (stereo not given)	107%
Clc1ccc2[nH]cc(-c3nc(-c4c[nH]c5ncccc45)cs3)c2c1	45.2%
CN1CCN(Cc2ccc(NC(=O)c3cncc(C#Cc4cnc(N)c5ncccc45)c3)cc2C(F)(F)F)CC1	-43.8% (active)
Fc1ccc2nc(-c3cc(-c4ccc5c(c4)OCO5)n[nH]3)[nH]c2c1	46.7%
CC(=O)c1nc(Nc2ccc(C)cc2)sc1C	93.1%
